According to PubChem BioAssay (NCATS):
Results filed as inconclusive are left out. A call without a number means that no potency is given here. Calls of active or inactive are those of the source. Calls follow the shape of the dose curve; as a rule, active = well fitted curve in the direction sought with a large enough effect; inconclusive = small, poorly fitted or top-dose-only effect, or another doubt; inactive = no such curve, though single readings can be large; an effect the other way counts as inactive or inconclusive.

Experiments:
[1] = Quantitative High-Throughput drug screen in 47 multiple myeloma cell lines against the NCATS MIPE library collection: EJM_DSMZ cell viability assay (AID 1918926; also: nearly all actives have a fitted effect of over 30% in size; also: potency is read from the fitted curve at half-maximal effect)
Method in brief: (§1)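 Primary qHTS used for cherry-picking: cells at 500/well, library compounds for 48 h (37C, 5% CO2), luminescent ATP assay.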

[2] = Quantitative High-Throughput drug screen in 47 multiple myeloma cell lines against the NCATS MIPE library collection: AMO1_DSMZ cell viability assay (AID 1918927; also: nearly all actives have a fitted effect of over 30% in size; also: potency is read from the fitted curve at half-maximal effect)
Method in brief: as §1

[3] = Quantitative High-Throughput drug screen in 47 multiple myeloma cell lines against the NCATS MIPE library collection: ARP1_JJKsccF8 cell viability assay (AID 1918928; also: nearly all actives have a fitted effect of over 40% in size)
Method in brief: (§2)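 500 cells/well; MIPE 4.0 library pinned in; 48 h, 37 °C, 5% CO2; CellTiter-Glo ATP luminescence. Controls: DMSO = 100% viability, medium only = 0%.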

[4] = Quantitative High-Throughput drug screen in 47 multiple myeloma cell lines against the NCATS MIPE library collection: Karpas620_DSMZ cell viability assay (AID 1918959); also: nearly all actives have a fitted effect of over 30% in size; also: potency is read from the fitted curve at half-maximal effect
Method in brief: (§3)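 Approved and investigational drugs from MIPE 4.0 were added by pin tool to 500 cells per well. After 48 hours at 37C, ATP-based CellTiter-Glo luminescence indicated remaining viability.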

[5] = Quantitative High-Throughput drug screen in 47 multiple myeloma cell lines against the NCATS MIPE library collection: JIM3_ECACC cell viability assay (AID 1918963; also: nearly all actives have a fitted effect of over 35% in size; also: potency is read from the fitted curve at half-maximal effect)
Method in brief: as §3

[6] = Quantitative High-Throughput drug screen in 47 multiple myeloma cell lines against the NCATS MIPE library collection: JIM1_ECACC cell viability assay (AID 1918964; also: potency is read from the fitted curve at half-maximal effect)
Method in brief: as §1

[7] = Quantitative High-Throughput drug screen in 47 multiple myeloma cell lines against the NCATS MIPE library collection: JJN3_DSMZ cell viability assay (AID 1918966; also: nearly all actives have a fitted effect of over 50% in size; also: potency is read from the fitted curve at half-maximal effect)
Method in brief: as §1

[8] = Quantitative High-Throughput drug screen in 47 multiple myeloma cell lines against the NCATS MIPE library collection: H1112_PLB cell viability assay (AID 1918967; also: nearly all actives have a fitted effect of over 30% in size; also: potency is read from the fitted curve at half-maximal effect)
Method in brief: as §1

[9] = Quantitative High-Throughput drug screen in 47 multiple myeloma cell lines against the NCATS MIPE library collection: Karpas25_ECACC cell viability assay (AID 1918968; also: nearly all actives have a fitted effect of over 35% in size; also: potency is read from the fitted curve at half-maximal effect)
Method in brief: as §1

[10] = Quantitative High-Throughput drug screen in 47 multiple myeloma cell lines against the NCATS MIPE library collection: KMS12PE_JCRB cell viability assay (AID 1918972); also: nearly all actives have a fitted effect of over 30% in size; also: potency is read from the fitted curve at half-maximal effect
Method in brief: (§4)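 Inhibition of cell viability is measured here. Each line was plated at 500 cells per well, treated with MIPE 4.0 drugs, kept 48 hours at 37C, then assayed for ATP content by CellTiter-Glo luminescence.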

[11] = Quantitative High-Throughput drug screen in 47 multiple myeloma cell lines against the NCATS MIPE library collection: KMS21BM_JCRB cell viability assay (AID 1918974); conditions: ATP luminescence, 48 h; viability: at 45.8 µM (top of the series); also: potency is read from the fitted curve at half-maximal effect
Method in brief: as §1

[12] = Quantitative High-Throughput drug screen in 47 multiple myeloma cell lines against the NCATS MIPE library collection: KMS26_JCRB cell viability assay (AID 1918975); also: nearly all actives have a fitted effect of over 45% in size; also: potency is read from the fitted curve at half-maximal effect
Method in brief: (§5)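 Relative luminescence from CellTiter-Glo served as the viability signal, referenced to DMSO-treated (100%) and cell-free medium (0%) controls. Treatment lasted 48 hours at 37C with 500 cells per well.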

[13] = Quantitative High-Throughput drug screen in 47 multiple myeloma cell lines against the NCATS MIPE library collection: ARD_JJKsccE7 cell viability assay (AID 1918929; also: potency is read from the fitted curve at half-maximal effect)
Method in brief: as §1

[14] = Quantitative High-Throughput drug screen in 47 multiple myeloma cell lines against the NCATS MIPE library collection: KMM1_JCRB cell viability assay (AID 1918960); also: nearly all actives have a fitted effect of over 30% in size; also: potency is read from the fitted curve at half-maximal effect
Method in brief: as §2

[15] = Quantitative High-Throughput drug screen in 47 multiple myeloma cell lines against the NCATS MIPE library collection: KHM11_PLB cell viability assay (AID 1918962); also: nearly all actives have a fitted effect of over 35% in size; also: potency is read from the fitted curve at half-maximal effect
Method in brief: as §3

[16] = Quantitative High-Throughput drug screen in 47 multiple myeloma cell lines against the NCATS MIPE library collection: INA6_PLB cell viability assay (AID 1918965; also: nearly all actives have a fitted effect of over 55% in size; also: potency is read from the fitted curve at half-maximal effect)
Method in brief: as §4

[17] = Quantitative High-Throughput drug screen in 47 multiple myeloma cell lines against the NCATS MIPE library collection: KMS27_JCRB cell viability assay (AID 1918970); also: nearly all actives have a fitted effect of over 30% in size; also: potency is read from the fitted curve at half-maximal effect
Method in brief: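 CellTiter-Glo luminescence after 48 h drug exposure at 37 °C; 500 cells/well, 1536-well format, pin-tool compound addition; DMSO = 100%, media-only = 0% viability.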

[18] = Quantitative High-Throughput drug screen in 47 multiple myeloma cell lines against the NCATS MIPE library collection: KMS12BM_JCRB cell viability assay (AID 1918971); also: nearly all actives have a fitted effect of over 35% in size; also: potency is read from the fitted curve at half-maximal effect
Method in brief: as §5

[19] = Quantitative High-Throughput drug screen in 47 multiple myeloma cell lines against the NCATS MIPE library collection: KMS20_JCRB cell viability assay (AID 1918973); also: nearly all actives have a fitted effect of over 45% in size
Method in brief: as §1

CC(C)OC(=O)C(C(=O)OC(C)C)=C1SC=CS1
Potency [1]: inactive | Potency [2]: inactive | Potency [3]: inactive | Potency [4]: inactive | Potency [5]: inactive | Potency [6]: inactive | Potency [7]: inactive | Potency [8]: inactive | Potency [9]: inactive | Potency [10]: inactive | viability [11]: 403% (active) | Potency [12]: 0.003 µM (active)

CCOC(=O)[C@H](CCc1ccccc1)N[C@H]1CCc2ccccc2N(CC(=O)O)C1=O
Potency [1]: 23.5 µM (active) | Potency [2]: 7.43 µM (active) | Potency [13]: 18.7 µM (active) | Potency [4]: 14.8 µM (active) | Potency [14]: 18.7 µM (active) | Potency [15]: 37.2 µM (active) | Potency [5]: 20.9 µM (active) | Potency [6]: 9.35 µM (active) | Potency [16]: 14.8 µM (active) | Potency [7]: 23.5 µM (active) | Potency [8]: 23.5 µM (active) | Potency [9]: 20.9 µM (active) | Potency [17]: 9.35 µM (active) | Potency [18]: 29.6 µM (active) | Potency [10]: 8.33 µM (active) | Potency [11]: 9.35 µM (active)

CC(C)(C#N)c1cc(Cn2cncn2)cc(C(C)(C)C#N)c1
Potency [1]: inactive | Potency [2]: inactive | Potency [13]: inactive | Potency [4]: inactive | Potency [14]: inactive | Potency [15]: inactive | Potency [5]: inactive | Potency [16]: inactive | Potency [8]: inactive | Potency [9]: inactive | Potency [17]: inactive | Potency [10]: inactive | Potency [12]: inactive

CNNCc1ccc(C(=O)NC(C)C)cc1
Potency [1]: inactive | Potency [2]: inactive | Potency [4]: inactive | Potency [14]: 2.96 µM (active) | Potency [15]: inactive | Potency [5]: inactive | Potency [6]: inactive | Potency [8]: inactive | Potency [9]: 5.26 µM (active) | Potency [17]: inactive | Potency [18]: 4.69 µM (active) | Potency [10]: inactive | Potency [11]: 2.35 µM (active) | Potency [12]: 18.7 µM (active)

CN(C)CCc1c[nH]c2ccc(CS(=O)(=O)N3CCCC3)cc12
Potency [1]: inactive | Potency [2]: inactive | Potency [3]: inactive | Potency [4]: inactive | Potency [15]: 16.6 µM (active) | Potency [5]: inactive | Potency [6]: inactive | Potency [16]: 0.0074 µM (active) | Potency [8]: inactive | Potency [17]: 23.5 µM (active) | Potency [18]: inactive | Potency [12]: inactive

CC(C)C1CCC(C(=O)N[C@H](Cc2ccccc2)C(=O)O)CC1 (stereo partly drawn)
Potency [1]: inactive | Potency [2]: inactive | Potency [3]: inactive | Potency [4]: inactive | Potency [15]: inactive | Potency [5]: inactive | Potency [6]: inactive | Potency [8]: inactive | Potency [17]: inactive | Potency [10]: inactive | Potency [19]: inactive | Potency [12]: inactive

COCCCOc1cc(C[C@@H](C[C@H](N)[C@@H](O)C[C@H](C(=O)NCC(C)(C)C(N)=O)C(C)C)C(C)C)ccc1OC
Potency [1]: inactive | Potency [2]: inactive | Potency [3]: inactive | Potency [4]: inactive | Potency [15]: inactive | Potency [5]: inactive | Potency [9]: 1.87 µM (active) | Potency [10]: inactive | Potency [12]: inactive
